The term inhibition denotes the change of the read-out against control, counted positive when it falls.

Molecules are shown by their SMILES.

In assay [1] the test system is Tyrosine-protein kinase ABL1 (Homo sapiens), P00519 [T315I]. The note with it: at 1 µM.
The subject of assay [2] is Tyrosine-protein kinase ABL1 (Homo sapiens), P00519 [Y253F]. To be noted: at 0.1 µM.
Assay [3] has the same test system. To be noted: at 1 µM.
The target in assay [4] is Tyrosine-protein kinase ABL1 (Homo sapiens) (UniProt P00519). The note with it: at 0.1 µM.
The target is the same in assay [5]. To be noted: at 1 µM.
Assay [6] concerns the target ALK tyrosine kinase receptor (Homo sapiens) (UniProt Q9UM73). The note with it: at 0.1 µM.
Assay [7] has the same target. The note with it: at 1 µM.
The target of assay [8] is Tyrosine-protein kinase ABL2 (Homo sapiens) (UniProt P42684). The note with it: at 0.1 µM.
Assay [9] shares this target. To be noted: at 1 µM.
For assay [10], the target named is Tyrosine-protein kinase receptor UFO (Homo sapiens) (UniProt P30530). To be noted: at 0.1 µM.
For assay [11], the target named is Tyrosine-protein kinase Blk (Homo sapiens) (UniProt P51451). The note with it: at 0.1 µM.
Assay [12] has the same target. The note with it: at 1 µM.
Assay [13] has as its target T1, Cytoplasmic tyrosine-protein kinase BMX (Homo sapiens) (UniProt P51813).
T1 sequence (whole entry): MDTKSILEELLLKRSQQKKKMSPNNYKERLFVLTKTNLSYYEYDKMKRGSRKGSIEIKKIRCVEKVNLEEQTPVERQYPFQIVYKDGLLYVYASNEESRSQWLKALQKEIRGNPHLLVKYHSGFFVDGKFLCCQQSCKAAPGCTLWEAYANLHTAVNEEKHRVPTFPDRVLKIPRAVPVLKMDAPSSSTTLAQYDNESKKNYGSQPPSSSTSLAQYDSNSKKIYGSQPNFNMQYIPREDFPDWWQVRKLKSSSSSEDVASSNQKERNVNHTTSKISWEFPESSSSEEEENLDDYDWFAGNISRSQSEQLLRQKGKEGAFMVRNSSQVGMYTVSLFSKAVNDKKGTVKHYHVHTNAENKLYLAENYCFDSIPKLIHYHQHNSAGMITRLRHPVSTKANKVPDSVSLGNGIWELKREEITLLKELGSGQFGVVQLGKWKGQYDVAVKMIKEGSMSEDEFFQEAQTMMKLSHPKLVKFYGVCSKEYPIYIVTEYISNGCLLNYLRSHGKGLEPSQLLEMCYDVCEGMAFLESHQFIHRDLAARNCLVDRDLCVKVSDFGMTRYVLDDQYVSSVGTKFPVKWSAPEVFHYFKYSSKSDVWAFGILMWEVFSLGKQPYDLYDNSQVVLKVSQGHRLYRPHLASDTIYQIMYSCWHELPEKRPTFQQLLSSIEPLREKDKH
To be noted: at 0.1 µM.

In assay [14] the target is T1, Cytoplasmic tyrosine-protein kinase BMX (Homo sapiens). To be noted: at 1 µM.
Assay [15] deals with Protein-tyrosine kinase 6 (Homo sapiens) (UniProt Q13882). The note with it: at 0.1 µM.
Assay [16] has the same target. To be noted: at 1 µM.
The target in assay [17] is Tyrosine-protein kinase BTK (Homo sapiens) (UniProt Q06187). To be noted: at 0.1 µM.
Assay [18] shares this target. To be noted: at 1 µM.
The target in assay [19] is Tyrosine-protein kinase CSK (Homo sapiens) (UniProt P41240). The note with it: at 0.1 µM.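 Also: value given is the averaged percent inhibition of CSK kinase activity, from the GSK PKIS kinase inhibitor set screening panel.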
Assay [20] deals with Tyrosine-protein kinase receptor UFO (Homo sapiens) (UniProt P30530). The note with it: at 1 µM.

Chain of Tyrosine-protein kinase Blk (Homo sapiens) (P51451 2-505 limits assumed): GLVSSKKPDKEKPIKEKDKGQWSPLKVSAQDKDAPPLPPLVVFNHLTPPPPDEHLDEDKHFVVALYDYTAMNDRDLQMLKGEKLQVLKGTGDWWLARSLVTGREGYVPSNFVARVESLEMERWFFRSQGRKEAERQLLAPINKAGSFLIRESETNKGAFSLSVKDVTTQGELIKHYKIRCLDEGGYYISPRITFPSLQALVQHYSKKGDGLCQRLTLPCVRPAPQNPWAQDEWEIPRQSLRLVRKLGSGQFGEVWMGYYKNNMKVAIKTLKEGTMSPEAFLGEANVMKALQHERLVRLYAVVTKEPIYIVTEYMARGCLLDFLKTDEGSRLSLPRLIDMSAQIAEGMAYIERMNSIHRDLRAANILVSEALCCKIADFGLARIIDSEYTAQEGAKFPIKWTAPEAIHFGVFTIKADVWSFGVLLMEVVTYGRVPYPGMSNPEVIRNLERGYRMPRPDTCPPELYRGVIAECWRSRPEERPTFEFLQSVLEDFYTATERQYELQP
Chain of Protein-tyrosine kinase 6 (Homo sapiens) (Q13882 whole entry, looked up): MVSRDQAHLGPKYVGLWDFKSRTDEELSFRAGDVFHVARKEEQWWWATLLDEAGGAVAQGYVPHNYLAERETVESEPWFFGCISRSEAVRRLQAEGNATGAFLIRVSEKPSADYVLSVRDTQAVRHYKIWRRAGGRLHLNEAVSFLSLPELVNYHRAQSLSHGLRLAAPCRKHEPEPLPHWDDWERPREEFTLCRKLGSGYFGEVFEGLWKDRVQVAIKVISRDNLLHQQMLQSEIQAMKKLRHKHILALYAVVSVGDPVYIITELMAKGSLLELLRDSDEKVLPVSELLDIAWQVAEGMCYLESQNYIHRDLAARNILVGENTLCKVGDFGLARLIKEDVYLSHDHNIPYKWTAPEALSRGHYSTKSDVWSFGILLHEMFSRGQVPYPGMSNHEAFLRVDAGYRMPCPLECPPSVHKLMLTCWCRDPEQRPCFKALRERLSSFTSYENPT
Chain of Tyrosine-protein kinase BTK (Homo sapiens) (Q06187 whole entry): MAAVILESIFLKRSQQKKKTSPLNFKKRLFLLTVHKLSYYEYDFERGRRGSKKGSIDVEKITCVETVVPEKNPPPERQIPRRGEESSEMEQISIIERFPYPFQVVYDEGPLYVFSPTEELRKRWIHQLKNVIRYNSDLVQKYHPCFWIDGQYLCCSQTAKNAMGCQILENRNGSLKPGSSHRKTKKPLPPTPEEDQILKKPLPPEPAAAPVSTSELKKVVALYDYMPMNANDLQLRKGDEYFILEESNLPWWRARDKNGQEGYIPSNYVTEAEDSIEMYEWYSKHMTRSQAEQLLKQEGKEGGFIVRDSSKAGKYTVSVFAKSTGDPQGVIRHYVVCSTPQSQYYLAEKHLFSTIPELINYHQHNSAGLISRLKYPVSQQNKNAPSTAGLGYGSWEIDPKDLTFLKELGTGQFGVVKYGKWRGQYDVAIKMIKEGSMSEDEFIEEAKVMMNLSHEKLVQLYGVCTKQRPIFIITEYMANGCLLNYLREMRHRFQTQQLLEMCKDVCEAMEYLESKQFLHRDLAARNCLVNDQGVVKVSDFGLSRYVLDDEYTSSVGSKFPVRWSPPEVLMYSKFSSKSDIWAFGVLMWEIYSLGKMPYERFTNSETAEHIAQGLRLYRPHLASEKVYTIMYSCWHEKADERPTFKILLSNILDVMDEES
Chain of Tyrosine-protein kinase receptor UFO (Homo sapiens) (P30530 whole entry): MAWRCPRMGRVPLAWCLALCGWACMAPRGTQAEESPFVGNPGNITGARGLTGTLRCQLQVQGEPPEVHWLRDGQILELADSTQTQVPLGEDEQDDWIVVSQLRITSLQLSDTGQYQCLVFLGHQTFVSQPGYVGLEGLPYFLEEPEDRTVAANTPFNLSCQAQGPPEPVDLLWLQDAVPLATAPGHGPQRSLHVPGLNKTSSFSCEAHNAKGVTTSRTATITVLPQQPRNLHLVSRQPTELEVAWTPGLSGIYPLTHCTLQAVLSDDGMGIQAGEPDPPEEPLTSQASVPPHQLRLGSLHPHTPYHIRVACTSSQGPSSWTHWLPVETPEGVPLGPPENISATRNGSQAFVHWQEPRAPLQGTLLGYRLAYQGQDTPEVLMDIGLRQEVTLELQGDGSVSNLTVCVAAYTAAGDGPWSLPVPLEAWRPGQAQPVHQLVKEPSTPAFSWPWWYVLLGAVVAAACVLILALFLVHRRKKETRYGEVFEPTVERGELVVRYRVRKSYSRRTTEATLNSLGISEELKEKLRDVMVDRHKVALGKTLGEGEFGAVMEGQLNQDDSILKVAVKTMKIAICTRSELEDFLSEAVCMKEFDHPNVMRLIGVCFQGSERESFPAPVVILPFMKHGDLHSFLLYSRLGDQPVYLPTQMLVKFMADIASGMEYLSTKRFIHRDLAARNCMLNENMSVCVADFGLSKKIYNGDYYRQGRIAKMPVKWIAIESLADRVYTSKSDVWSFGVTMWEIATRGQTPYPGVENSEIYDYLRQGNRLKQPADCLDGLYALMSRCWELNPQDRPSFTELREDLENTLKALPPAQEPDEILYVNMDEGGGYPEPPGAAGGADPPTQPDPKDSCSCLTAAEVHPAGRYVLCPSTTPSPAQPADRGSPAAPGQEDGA
Chain of Tyrosine-protein kinase ABL2 (Homo sapiens) (P42684 whole entry): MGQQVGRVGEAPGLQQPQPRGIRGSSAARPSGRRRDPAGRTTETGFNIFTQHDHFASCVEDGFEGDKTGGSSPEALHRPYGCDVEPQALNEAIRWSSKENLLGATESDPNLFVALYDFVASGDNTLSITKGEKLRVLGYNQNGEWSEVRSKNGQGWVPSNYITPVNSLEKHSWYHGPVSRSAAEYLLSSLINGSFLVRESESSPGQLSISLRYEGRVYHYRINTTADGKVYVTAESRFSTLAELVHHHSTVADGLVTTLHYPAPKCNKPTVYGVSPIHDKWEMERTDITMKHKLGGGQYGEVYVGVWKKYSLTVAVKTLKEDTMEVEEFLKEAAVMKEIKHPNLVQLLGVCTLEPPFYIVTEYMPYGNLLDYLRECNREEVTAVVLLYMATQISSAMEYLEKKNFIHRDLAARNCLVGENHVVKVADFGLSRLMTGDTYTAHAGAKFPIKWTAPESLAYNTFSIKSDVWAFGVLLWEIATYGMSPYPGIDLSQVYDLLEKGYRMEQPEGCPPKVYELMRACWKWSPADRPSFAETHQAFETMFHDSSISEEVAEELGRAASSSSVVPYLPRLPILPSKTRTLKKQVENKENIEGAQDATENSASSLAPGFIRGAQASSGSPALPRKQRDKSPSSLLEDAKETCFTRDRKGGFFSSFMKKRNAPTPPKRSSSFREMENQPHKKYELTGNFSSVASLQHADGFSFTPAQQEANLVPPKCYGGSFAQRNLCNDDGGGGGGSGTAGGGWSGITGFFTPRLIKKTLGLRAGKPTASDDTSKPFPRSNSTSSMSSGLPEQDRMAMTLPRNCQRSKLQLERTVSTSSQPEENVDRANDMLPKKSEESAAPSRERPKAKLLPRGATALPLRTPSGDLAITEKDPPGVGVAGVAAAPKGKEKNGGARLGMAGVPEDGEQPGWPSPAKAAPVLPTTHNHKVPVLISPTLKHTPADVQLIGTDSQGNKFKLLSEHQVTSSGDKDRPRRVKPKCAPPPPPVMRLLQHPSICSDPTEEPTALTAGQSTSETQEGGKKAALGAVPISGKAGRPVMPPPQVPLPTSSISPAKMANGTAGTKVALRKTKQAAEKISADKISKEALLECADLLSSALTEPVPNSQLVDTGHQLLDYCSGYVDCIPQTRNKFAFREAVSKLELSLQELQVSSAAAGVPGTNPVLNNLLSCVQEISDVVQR
Chain of Tyrosine-protein kinase CSK (Homo sapiens) (P41240 2-450 limits assumed): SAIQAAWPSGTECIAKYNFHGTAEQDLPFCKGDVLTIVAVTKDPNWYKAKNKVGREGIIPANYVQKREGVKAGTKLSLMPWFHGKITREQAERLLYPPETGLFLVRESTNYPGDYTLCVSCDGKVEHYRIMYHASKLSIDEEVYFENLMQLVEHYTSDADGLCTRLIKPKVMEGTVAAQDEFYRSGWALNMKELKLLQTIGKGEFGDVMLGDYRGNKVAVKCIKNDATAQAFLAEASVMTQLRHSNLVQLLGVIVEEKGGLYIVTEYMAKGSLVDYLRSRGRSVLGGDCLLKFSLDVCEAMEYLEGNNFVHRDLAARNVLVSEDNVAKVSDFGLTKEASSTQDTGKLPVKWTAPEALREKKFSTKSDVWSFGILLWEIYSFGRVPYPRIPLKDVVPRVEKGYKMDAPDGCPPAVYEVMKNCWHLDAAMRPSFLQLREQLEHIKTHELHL

Regarding `Cc1nnc(-c2ccc(C)c(-c3ccc(C(=O)Nc4cccc(C#N)c4)cc3)c2)o1`, the inhibition in assay [1] came out at 2.58%; in assay [2] it was 1.18%; in assay [3] it was 3.76%; in assay [4], 3.64%; in assay [5], 5.81%; in [6], 3.61%. The inhibition in assay [7] is 2.36%; in assay [8], 4.17%; in [9], 6.56%; in [10] it was -4.6%; in assay [11], 2.41%; in assay [12] it was 3.76%. In addition, the inhibition is 4.54% in assay [13]; 2.78% in assay [14]; 2.27% in assay [15]; 2.95% in assay [16]; -0.22% in [17]; 1.88% in [18]. In addition, the inhibition in assay [19] was 0.99%.

Turning to `Cc1cc(O)cc(C)c1/C=C/c1cncc(-c2nn[nH]n2)c1`, the inhibition was 8.36% in [1]; 31.5% in assay [2]; 86.1% in [3]; 12.4% in assay [4]; 71.1% in [5]; -0.37% in [6]. Besides, the inhibition is 4.03% in assay [7]; 19.9% in assay [8]; 68.6% in [9]; -8.81% in [10]; -3.63% in assay [20]; 0.83% in assay [11]. For the same compound, the inhibition in assay [12] is 48.1%; in assay [13], 11.2%; in [14], 66.3%; in [15], 29.6%; in assay [16], 86.3%; in [17] it was -0.39%. Further, the inhibition was 7.14% in assay [18] and 8.08% in [19].

For `Cc1ccc(C(=O)NC2CCCCC2)cc1-c1ccc(C(=O)NCC2CC2)cc1`, the inhibition in assay [1] is -0.78%; in [2], 1.39%; in assay [3] it was 2.22%; in [4] it was 4.64%; in assay [5], 6.52%; in assay [6], 2.91%. The inhibition came to 4.07% in assay [7]; 4.04% in [8]; 8.56% in assay [9]; 0.41% in assay [10]; 3.11% in assay [20]; 2.04% in assay [11]. Also, the inhibition came out at 3.76% in assay [12]; 2.45% in assay [13]; 4.53% in assay [14]; 1.79% in assay [15]; 3.75% in [16]; 1.78% in assay [17]. Also, the inhibition in assay [18] worked out at 3.37%; in [19], 2.72%.

As for `CCCN1CCC=C(c2ccc(Nc3nc(Nc4ccccc4C(N)=O)c4cc[nH]c4n3)c(C)c2)C1`, the inhibition in [1] is 12.1%; in assay [2], 1.82%; in [3], 7.55%; in assay [4], 5.84%; in assay [5] it was 16.4%; in [6], 76.2%. Also, the inhibition was 82.1% in [7]; 10% in assay [8]; 13% in assay [9]; 8.88% in assay [10]; 58.1% in assay [20]; 1.84% in [11]. In addition, the inhibition in assay [12] is 9.78%; in [13] it was 3.95%; in assay [14], 7.54%; in assay [15], 1.91%; in [16] it was 17.4%; in [17], -2.03%. In addition, the inhibition is -0.62% in [18] and -1.32% in assay [19].

On to `CCn1c(-c2nonc2N)nc2cncc(C(=O)N3CCNCC3)c21`, for which the inhibition in [1] came to 1.77%; in [2], 2.95%; in assay [3] it was 5.17%; in assay [4], 3.16%; in [5], 3.28%; in [6], 3.59%. Besides, the inhibition in [7] was 5.18%; in assay [8], 1.81%; in assay [9], 4.42%; in assay [10] it was -7.98%; in [20] it was -9.66%; in [11], 2.72%. Moreover, the inhibition is 4.31% in assay [12]; 6.75% in assay [13]; 8.89% in [14]; 4.01% in assay [15]; 5.31% in [16]; -1.34% in assay [17]. Further, the inhibition is 1.16% in assay [18] and 4.39% in [19].

As for `CCn1c(-c2nonc2N)nc2cnc(Oc3cccc(NC(=O)c4ccc(OCCN5CCOCC5)cc4)c3)cc21`, the inhibition in assay [1] came out at 4.26%; in assay [2] it was 5.27%; in [3], 4.41%; in assay [4], 3.37%; in assay [5], 11.1%; in assay [6], 1.15%. In addition, the inhibition in assay [7] was 3.72%; in [8], 4.56%; in assay [9], 7.99%; in assay [10] it was -6.28%; in assay [20], -2.93%; in [11], 2.22%. The inhibition is 2.41% in assay [12]; 0.58% in assay [13]; 2.53% in assay [14]; 0.94% in assay [15]; 4.32% in [16]; -1.45% in assay [17]. In addition, the inhibition was -2.04% in assay [18] and 2.95% in assay [19].

Consider `COc1cc(C=NNc2ncnc3c2cnn3-c2ccccc2)ccc1O`, for which the inhibition stood at 82.1% in assay [1]; 43.3% in assay [2]; 86.6% in assay [3]; 23.4% in [4]; 73.7% in assay [5]; 2.44% in assay [6]. The inhibition in assay [7] was 6.69%; in assay [8], 11.6%; in [9], 71.5%; in [10], -1.48%; in [20] it was 10.6%; in [11] it was 10.3%. The inhibition in assay [12] amounted to 65.5%; in assay [13] it was 3.92%; in [14], 21.9%; in [15] it was 2.93%; in assay [16], 14.2%; in [17], 1.25%. Also, the inhibition in assay [18] is 2.34%; in [19], 4.22%.

On to `CCn1c(-c2nonc2N)nc2c(C#CC(C)(C)O)nc(CN3CCCC3)cc21`, for which the inhibition in [1] was 0.96%; in [2] it was 0.59%; in assay [3], -0.16%; in [4] it was 0.66%; in [5], 3.27%; in [6], -0.84%. The inhibition is 0.01% in assay [7]; 2.08% in [8]; 5.65% in assay [9]; 1.88% in assay [10]; 1.53% in assay [20]; -0.49% in assay [11]. Moreover, the inhibition was 0.66% in assay [12]; 2.82% in assay [13]; -1.55% in [14]; -2.67% in assay [15]; -1.74% in assay [16]; -1.44% in [17]. Further, the inhibition in assay [18] is -1.15%; in [19], -0.07%.

With `CCn1c(-c2nonc2N)nc2ccncc21`, the inhibition in assay [1] is -0.3%; in assay [2], -0.36%; in assay [3] it was 1.17%; in [4], 1.53%; in assay [5], 3.89%; in assay [6], 1.59%. In addition, the inhibition is 1.87% in assay [7]; 2.85% in assay [8]; -1.97% in [9]; -1.17% in assay [10]; 1.22% in assay [20]; 0.68% in assay [11]. Besides, the inhibition was 2.01% in assay [12]; 3.88% in assay [13]; -0.38% in assay [14]; -0.74% in assay [15]; -3.65% in assay [16]; -0.43% in assay [17]. Besides, the results for the inhibition in assay [18] and in assay [19] were 1.46% and -1.68%, respectively.

Regarding `CCn1c(-c2nonc2N)nc2c(C#CC(C)(C)O)nc(OC[C@@H](N)c3ccccc3)cc21`, the inhibition was 3.35% in assay [1]; 0.12% in [2]; 2.98% in [3]; 7.72% in [4]; 10.1% in [5]; -0.2% in assay [6]. Besides, the inhibition in assay [7] was 10.2%; in assay [8], 5.61%; in assay [9], 1.83%; in [10] it was 2.41%; in assay [20] it was 3.03%; in [11] it was 0.59%. The inhibition in assay [12] was 0.29%; in assay [13], -0.32%; in [14], 0.02%; in assay [15] it was 0.79%; in assay [16], -0.34%; in assay [17], -0.1%. Also, the inhibition in [18] was 1.72%; in assay [19] it was -1.24%.

For the compound `O=C(Nc1n[nH]c2nc(-c3ccco3)c(Br)cc12)C1CC1`, the inhibition is 26.6% in assay [1]; 3% in [2]; 11.5% in [3]; 5.46% in assay [4]; 24.1% in assay [5]; 1.26% in assay [6]. Besides, the inhibition in assay [7] was 4.4%; in assay [8] it was 3.57%; in assay [9], 18.4%; in assay [10], -6.59%; in assay [20] it was -1.16%; in [11] it was 3.07%. For the same compound, the inhibition was 20.5% in [12]; 7.33% in assay [13]; 4.58% in [14]; 6.01% in assay [15]; 3.67% in [16]; -0.13% in assay [17]. In addition, the inhibition was found to be 4.11% in [18] and 6.94% in assay [19].
